Reference: PubChem BioAssay (NCATS)
Inconclusive results are not listed. Active and inactive are the calls of the source. Unless noted, calls come from the whole dose curve; as a rule, active = well fitted curve in the direction sought with a large enough effect; inconclusive = small, poorly fitted or top-dose-only effect, or another doubt; inactive = no such curve, though single readings can be large; an effect the other way counts as inactive or inconclusive.

What was measured:
[1] = biological target: Rap guanine nucleotide exchange factor 3 (Homo sapiens) (UniProt O95398); test: Confirmatory qHTS for agonist of cAMP-regulated guanine nucleotide exchange factor 3 (EPAC1) (AID 1645881);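 note: EPAC1 catalysed release of BODIPY-GDP from Rap1B seen as fluorescence loss; 100% = effect of cAMP agonist control; nearly all actives have a fitted effect of over 75% in size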
[2] = biological target: Rap guanine nucleotide exchange factor 4 (Homo sapiens) (UniProt Q8WZA2); test: Confirmatory qHTS for agonist of cAMP-regulated guanine nucleotide exchange factor 4 (EPAC2) (AID 1645884);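 note: nucleotide exchange releases bodipy-GDP from Rap1 and this lowers its fluorescence; % is set by controls: 0 for no effect and ±100 for the full control effect; nearly all actives have a fitted effect of over 65% in size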
[3] = biological target: Rap guanine nucleotide exchange factor 4 (Homo sapiens) (UniProt Q8WZA2); test: Confirmatory qHTS for antagonist of cAMP-regulated guanine nucleotide exchange factor 4 (EPAC2) (AID 1645885); note: nearly all actives have a fitted effect of over 25% in size; note: potency is the fitted concentration of half-maximal effect; for activity change, negative = inhibition: % is set by controls: 0 for no effect and ±100 for the full control effect
[4] = biological target: Rap guanine nucleotide exchange factor 3 (Homo sapiens) (UniProt O95398); test: Counterscreen qHTS for antagonist of cAMP-regulated guanine nucleotide exchange factor 3 (EPAC1) (AID 1645888);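 note: fluorescence loss as bound BODIPY-GDP is released from Rap1B; % of control where 0% means no effect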
Summary of the method: (§1)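 Measured: fluorescence of BODIPY-GDP bound to Rap1B, which falls as exchange proceeds. Conditions include 50 uM competing GDP, 5 and 30 min reads, and a later cAMP challenge for antagonist detection.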

[5] = biological target: Rap guanine nucleotide exchange factor 3 (Homo sapiens) (UniProt O95398); test: Counterscreen qHTS for agonist of cAMP-regulated guanine nucleotide exchange factor 3 (EPAC1) (AID 1645889); note: % of control where 0% means no effect; nearly all actives have a fitted effect of over 40% in size
Summary of the method: as §1

[6] = biological target: Tyrosyl-DNA phosphodiesterase 1 (Homo sapiens) (UniProt Q9NUW8); test: Confirmation Assay for Inhibitors of Tyrosyl-DNA Phosphodiesterase (TDP1) (AID 489007); details: recombinant human TDP1 enzymatic activity, dose-response; note: potency is the fitted concentration of half-maximal effect; nearly all actives have a fitted effect of over 40% in size
Summary of the method: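 Recombinant human Tdp1 (1 nM final), expressed in E. coli, preincubated 15 min with compound. Then 15 nM 5'-biotin/3'-phosphotyrosine-FITC DNA substrate added for 5 min at room temperature. AlphaScreen beads (10 ug/ml) added for 10 min; cleavage gives signal loss.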

[7] = biological target: Lysosomal acid glucosylceramidase (Homo sapiens) (UniProt P04062); test: Glucocerebrosidase-p2 (AID 348; in the data active = potency below about 10 µM; note: potency is the fitted concentration of half-maximal effect); details: purified GBA, blue fluorogenic substrate, 40 min
Summary of the method: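 Compounds titrated from 0.6 nM upwards against 0.2 nM enzyme in pH 5.9 citric acid/KH2PO4, taurocholate, tween-20; blue fluorogenic substrate 80 uM, 40 min room temperature, stopped and read Ex 365/Em 440 for AC50.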

[8] = AP1 Signaling Pathway (AID 357; active = well fitted curve in either direction with a large enough effect, not every such curve was filed as active;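 note: ME-180 reporter cells stimulated with EGF at its EC50 level; % is set by controls: 0 for no effect and ±100 for the full control effect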)
Summary of the method: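 Titration-series screen for positive or negative modulators of EC50 EGF-induced signaling in ME-180 cells carrying an AP-1-driven beta-lactamase reporter. After 5 hours at 37 degrees Celsius, CCF4 460nm/530nm emission ratio gave %Activity; AC50 values derived.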

[9] = NFAT Signaling Pathway (AID 444; active = well fitted curve in either direction with a large enough effect, not every such curve was filed as active;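 note: carbachol stimulus at about its EC50 of 1 µM final; % is set by controls: 0 for no effect and ±100 for the full control effect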); details: Jurkat NFAT-bla M1, carbachol, beta-lactamase ratio, 5 h
Summary of the method: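 Jurkat cells carrying an NFAT-driven β-lactamase reporter and co-transfected muscarinic M1 receptor were treated with compound plus carbachol (1 uM final, an EC50 level) for 5 h at 37 °C. CCF4 loading followed for 1 h at RT; 460/530 nm ratio gave %activity.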

[10] = Stat Signaling Pathway (AID 446; active = well fitted curve in either direction with a large enough effect, not every such curve was filed as active;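 note: ME-180 cervical cancer cells given 40 pM IL-6 alongside compound; SIE-controlled beta-lactamase reporter measured as 460/530 nm FRET emission ratio; % is set by controls: 0 for no effect and ±100 for the full control effect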)
Summary of the method: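 IL-6/STAT signaling read in ME-180 cells via an SIE beta-lactamase reporter. Stimulus was 40 pM IL-6 (its AC50) for 5 hrs, so both activation and inhibition register.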

[11] = biological target: Glucocorticoid receptor (Homo sapiens) (UniProt P04150); test: GR-EFC Redistribution (AID 451; calls by dose curve; note: potency is the fitted concentration of half-maximal effect); details: CHO-K1 GR-EFC translocation, beta-gal luminescence, 2 h
Summary of the method: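 CHO-K1 cells stably expressing nuclear-localized β-gal enzyme acceptor and GR fused C-terminally to the enzyme donor fragment; ligand-driven nuclear translocation restores β-gal by complementation. Compounds titrated up to 46 uM final, 2 h at 37 °C; luminescence read.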

[12] = biological target: 3',5'-cyclic-AMP phosphodiesterase 4B (Homo sapiens) (UniProt Q07343); test: qHTS Assay for Inhibitors of PDE-IV (AID 607; active = well fitted activation curve with a large enough effect in the main read-out, with a control signal flat, not every such curve was filed as active; note: % of control where 0% means no effect)
Summary of the method: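 Live HEK293 cells with a modified cyclic nucleotide-gated (CNG) channel report intracellular cAMP via membrane-potential dye fluorescence (ex 535/em 590 nm). Endogenous PDE-IV was targeted. Compounds were tested at up to 22.9 uM final; RO 20-1724 100 uM served as control.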

[13] = qHTS Assay for Identification of Small Molecule Agonists for Hypoxia Response Element Signaling Pathway (AID 914; active = well fitted activation curve with a large enough effect in the signal ratio, with a control signal flat, not every such curve was filed as active; the % refers to the signal ratio; note: potency is the fitted concentration of half-maximal effect); details: ME-180 (cervical carcinoma) HRE-bla reporter, beta-lactamase ratio, CoCl2, 17 h; activation: stronger effect = higher value
Summary of the method: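 Reporter activity (beta-lactamase, CCF4 460nm/530nm ratio) in HRE-bla ME-180 cells is recorded after 17 h compound exposure with EC50 CoCl2 at 37 degrees Celsius. AC50 values come from titration data.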

[14] = biological target: Guanine nucleotide-binding protein G(i) subunit alpha-1 (Homo sapiens) (UniProt P63096); test: qHTS Assay for Inhibitors of RGS12 GoLoco Motif Activity (Green Fluorophore) (AID 879);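 note: 0% = labeled peptide with Gαi1 and full inhibition = labeled peptide alone without protein; negative values mean loss of peptide binding seen as reduced polarization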
Summary of the method: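 Fluorescence polarization assay: 50 nM Gαi1 with 10 nM FITC-labeled RGS12 GoLoco peptide in 10 mM Tris pH 7.5, 150 mM NaCl, 0.1 mM GDP, 0.05% NP40, 10 min at room temperature with compound.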

[15] = biological target: Muscarinic acetylcholine receptor M1 (Rattus norvegicus) (UniProt P08482); test: qHTS Assay for Antagonists of Acetylcholine Muscarinic M1 Receptor: Kinetic Measurement of Intracellular Calcium Response (AID 943); note: nearly all actives have a fitted effect of over 75% in size
Summary of the method: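 CHO cells expressing rat M1 receptor, Fluo-4 loaded, preincubated 10 min with compound, then stimulated with EC80 carbachol (100 nM final). Kinetic calcium fluorescence over 4 min; response taken as peak over basal signal.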

[16] = biological target: Pyruvate kinase (Leishmania mexicana) (UniProt Q27686); test: qHTS Validation Assay for Inhibitors of Leishmania Mexicana Pyruvate Kinase (AID 945);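 note: 0% = DMSO only neutral control wells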
Summary of the method: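 Mutant LmPYK (E451W), 0.2 nM, plus 0.5 mM PEP and 0.1 mM ADP in 50 mM imidazole pH 7.2 containing 0.01% Tween 20 and 0.05% BSA. Incubated 1 h at room temperature; luminescence via PKLight, normalized to DMSO.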

[17] = biological target: Pyruvate kinase PKM (Homo sapiens) (UniProt P14618); test: qHTS Assay for Activators of Human Muscle Pyruvate Kinase (AID 954; active = well fitted curve in the direction sought with a large enough effect, not every such curve was filed as active;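 note: 0% = uninhibited enzyme and -100% = no enzyme or full thiadiazolimine inhibition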)
Summary of the method: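 Enzyme was run at intermediate activity so both inhibitors and activators could be detected. ATP formed from ADP and PEP by 0.1 nM human PKM2 during a 1 h room-temperature incubation was quantified by coupled luciferase luminescence.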

[18] = biological target: Alpha-galactosidase (Coffea arabica) (UniProt Q42656); test: Counterscreen for Glucocerebrosidase Inhibitors: qHTS Assay for Coffee Bean alpha-Galactosidase at pH 4.5 (AID 957);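 note: plate controls were enzyme alone for no effect and no enzyme for full effect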
Summary of the method: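 Coffee bean enzyme (2 nM) with 80 uM 4-methylumbelliferyl alpha-D-galactopyranoside in 50 mM citric acid, 0.005% Tween-20, pH 4.5, 20 min at room temperature; compounds 0.7 nM–77 uM. Stopped at pH 10, fluorescence 365/440 nm; AC50 from Hill fits.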

[19] = biological target: Alpha-galactosidase A (Homo sapiens) (UniProt P06280); test: Counterscreen for Glucocerebrosidase Inhibitors: qHTS Assay for Human alpha-Galactosidase at pH 4.5 (AID 992); note: 0% is about no effect
Summary of the method: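 Read-out is 4-methylumbelliferone fluorescence (365 nm excitation, 440 nm emission) after a pH 10 NaOH/glycine stop. Reactions held 2 nM enzyme and 80 uM substrate at pH 4.5 for 20 min at room temperature.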

[20] = biological target: alpha-glucosidase (Oryza sativa, rice) (UniProt Q653V4); test: Counterscreen for Glucocerebrosidase Inhibitors: qHTS Assay for Rice alpha-Glucosidase at pH 5.0 (AID 997);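 note: 0% = full activity with enzyme and -100% = basal without enzyme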
Summary of the method: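 Rice alpha-glucosidase (4 nM final) with 400 uM 4-methylumbelliferyl-alpha-D-glucopyranoside in citrate buffer pH 5.0, 20 min at room temperature, stopped at pH 10; fluorescence 365/440 nm, compounds 0.7 nM–77 uM, AC50 from Hill fits.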

[21] = biological target: Alpha-galactosidase (Coffea arabica) (UniProt Q42656); test: Counterscreen for Glucocerebrosidase Inhibitors: qHTS Assay for Coffee Bean alpha-Galactosidase at pH 5.9 (AID 998);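 note: plate controls were uninhibited enzyme for no effect and no-enzyme basal signal for full effect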
Summary of the method: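 Green coffee bean enzyme (2 nM final) was incubated with compounds (0.7 nM–77 uM) and 4-methylumbelliferyl alpha-D-galactopyranoside (80 uM) in citrate buffer pH 5.9, 20 min at room temperature. High-pH stop; fluorescence 365/440 nm; AC50 from Hill fits.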

[22] = biological target: DNA dC->dU-editing enzyme APOBEC-3G (Homo sapiens) (UniProt Q9HC16); test: qHTS for inhibitors of Vif-A3G interactions: Validation (AID 588379); note: 0% is about no effect
Summary of the method: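 HeLa cells stably expressing Vif and A3G-eYFP, 700 cells/well, incubated overnight at 37 deg C, then exposed to compound overnight at 37 deg C. Inhibition of Vif-mediated degradation read as increased yellow fluorescence (Ex 488/Em 500-530) by laser-scanning cytometry.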

Sequence of Rap guanine nucleotide exchange factor 4 (Homo sapiens) (Q8WZA2 whole entry, looked up): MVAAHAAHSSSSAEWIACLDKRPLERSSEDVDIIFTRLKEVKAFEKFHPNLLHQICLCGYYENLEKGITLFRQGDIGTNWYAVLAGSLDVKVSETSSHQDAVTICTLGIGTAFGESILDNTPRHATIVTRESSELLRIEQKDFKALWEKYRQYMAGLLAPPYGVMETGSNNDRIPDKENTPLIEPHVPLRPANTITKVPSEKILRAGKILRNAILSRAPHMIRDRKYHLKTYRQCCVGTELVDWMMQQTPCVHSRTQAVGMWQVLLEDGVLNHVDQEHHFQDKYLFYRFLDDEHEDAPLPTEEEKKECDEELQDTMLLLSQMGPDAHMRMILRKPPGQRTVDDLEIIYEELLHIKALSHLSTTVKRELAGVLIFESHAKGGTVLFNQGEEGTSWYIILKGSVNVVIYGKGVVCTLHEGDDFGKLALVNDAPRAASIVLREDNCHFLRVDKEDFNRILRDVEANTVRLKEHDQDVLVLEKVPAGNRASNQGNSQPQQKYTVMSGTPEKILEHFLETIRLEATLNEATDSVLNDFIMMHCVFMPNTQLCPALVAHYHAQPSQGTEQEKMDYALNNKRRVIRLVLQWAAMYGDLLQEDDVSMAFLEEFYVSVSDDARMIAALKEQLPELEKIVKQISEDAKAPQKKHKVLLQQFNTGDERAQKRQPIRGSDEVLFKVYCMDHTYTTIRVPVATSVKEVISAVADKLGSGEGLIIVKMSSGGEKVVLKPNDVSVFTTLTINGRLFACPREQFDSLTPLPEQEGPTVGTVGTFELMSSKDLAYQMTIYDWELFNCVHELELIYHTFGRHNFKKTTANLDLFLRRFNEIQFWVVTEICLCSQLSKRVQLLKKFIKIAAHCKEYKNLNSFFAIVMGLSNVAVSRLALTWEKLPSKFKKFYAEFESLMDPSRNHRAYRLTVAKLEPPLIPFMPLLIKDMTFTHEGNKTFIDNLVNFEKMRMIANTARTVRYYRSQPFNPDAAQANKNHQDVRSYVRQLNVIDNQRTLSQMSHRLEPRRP
Sequence of Rap guanine nucleotide exchange factor 3 (Homo sapiens) (O95398 whole entry, looked up): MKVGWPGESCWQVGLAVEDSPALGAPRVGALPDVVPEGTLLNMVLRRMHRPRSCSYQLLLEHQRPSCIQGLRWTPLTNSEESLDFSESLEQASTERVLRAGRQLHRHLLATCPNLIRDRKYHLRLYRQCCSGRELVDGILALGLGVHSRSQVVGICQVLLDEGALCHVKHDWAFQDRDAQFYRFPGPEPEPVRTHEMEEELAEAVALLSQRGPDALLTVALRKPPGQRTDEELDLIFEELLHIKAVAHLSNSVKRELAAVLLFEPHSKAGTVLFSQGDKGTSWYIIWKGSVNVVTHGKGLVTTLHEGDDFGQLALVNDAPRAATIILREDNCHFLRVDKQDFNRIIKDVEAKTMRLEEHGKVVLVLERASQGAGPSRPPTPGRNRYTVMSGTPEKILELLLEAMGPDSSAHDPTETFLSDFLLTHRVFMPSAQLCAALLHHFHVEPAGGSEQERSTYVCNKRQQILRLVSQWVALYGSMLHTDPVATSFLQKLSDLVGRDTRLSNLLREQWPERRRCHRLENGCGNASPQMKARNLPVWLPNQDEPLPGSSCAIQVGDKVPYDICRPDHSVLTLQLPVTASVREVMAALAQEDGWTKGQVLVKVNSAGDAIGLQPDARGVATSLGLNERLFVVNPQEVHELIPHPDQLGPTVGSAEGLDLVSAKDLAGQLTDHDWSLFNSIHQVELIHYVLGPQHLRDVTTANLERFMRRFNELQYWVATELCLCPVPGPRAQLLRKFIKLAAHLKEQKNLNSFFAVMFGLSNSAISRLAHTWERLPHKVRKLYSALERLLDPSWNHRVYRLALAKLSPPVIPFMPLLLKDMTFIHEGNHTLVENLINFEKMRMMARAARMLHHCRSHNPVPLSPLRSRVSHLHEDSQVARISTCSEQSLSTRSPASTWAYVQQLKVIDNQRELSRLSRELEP
Sequence of Alpha-galactosidase (Coffea arabica) (Q42656 whole entry, looked up): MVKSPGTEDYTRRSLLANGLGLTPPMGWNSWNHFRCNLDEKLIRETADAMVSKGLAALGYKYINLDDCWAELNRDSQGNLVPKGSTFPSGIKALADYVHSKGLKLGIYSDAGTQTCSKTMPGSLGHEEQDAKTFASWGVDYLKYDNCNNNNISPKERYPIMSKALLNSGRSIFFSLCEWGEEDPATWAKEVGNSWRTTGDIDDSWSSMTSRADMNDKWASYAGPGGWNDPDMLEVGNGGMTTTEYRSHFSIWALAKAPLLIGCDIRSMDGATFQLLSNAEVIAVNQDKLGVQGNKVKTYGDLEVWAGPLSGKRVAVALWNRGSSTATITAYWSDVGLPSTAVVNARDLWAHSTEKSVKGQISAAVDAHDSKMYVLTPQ
Sequence of Glucocorticoid receptor (Homo sapiens) (P04150 whole entry, looked up, the tested form may be a part): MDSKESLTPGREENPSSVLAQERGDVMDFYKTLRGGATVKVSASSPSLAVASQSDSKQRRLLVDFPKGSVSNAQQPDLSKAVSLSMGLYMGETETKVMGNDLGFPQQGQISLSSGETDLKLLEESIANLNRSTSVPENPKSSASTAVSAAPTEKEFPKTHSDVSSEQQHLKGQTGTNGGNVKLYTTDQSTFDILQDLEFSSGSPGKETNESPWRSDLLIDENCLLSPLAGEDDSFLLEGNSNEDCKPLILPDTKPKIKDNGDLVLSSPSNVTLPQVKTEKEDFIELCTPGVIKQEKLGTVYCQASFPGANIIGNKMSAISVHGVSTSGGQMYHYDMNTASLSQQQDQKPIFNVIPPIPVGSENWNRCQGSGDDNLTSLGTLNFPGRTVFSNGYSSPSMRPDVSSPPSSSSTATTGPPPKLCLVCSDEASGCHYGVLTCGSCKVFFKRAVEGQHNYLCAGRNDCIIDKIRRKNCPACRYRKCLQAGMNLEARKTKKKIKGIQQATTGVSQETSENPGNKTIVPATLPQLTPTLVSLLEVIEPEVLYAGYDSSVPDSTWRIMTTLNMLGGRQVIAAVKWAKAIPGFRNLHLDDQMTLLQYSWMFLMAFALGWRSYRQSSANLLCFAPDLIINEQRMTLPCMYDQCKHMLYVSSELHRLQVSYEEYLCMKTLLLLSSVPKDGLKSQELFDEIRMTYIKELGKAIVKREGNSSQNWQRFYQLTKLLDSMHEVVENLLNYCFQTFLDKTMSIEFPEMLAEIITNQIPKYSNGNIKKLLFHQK
Sequence of Pyruvate kinase PKM (Homo sapiens) (P14618 whole entry, looked up): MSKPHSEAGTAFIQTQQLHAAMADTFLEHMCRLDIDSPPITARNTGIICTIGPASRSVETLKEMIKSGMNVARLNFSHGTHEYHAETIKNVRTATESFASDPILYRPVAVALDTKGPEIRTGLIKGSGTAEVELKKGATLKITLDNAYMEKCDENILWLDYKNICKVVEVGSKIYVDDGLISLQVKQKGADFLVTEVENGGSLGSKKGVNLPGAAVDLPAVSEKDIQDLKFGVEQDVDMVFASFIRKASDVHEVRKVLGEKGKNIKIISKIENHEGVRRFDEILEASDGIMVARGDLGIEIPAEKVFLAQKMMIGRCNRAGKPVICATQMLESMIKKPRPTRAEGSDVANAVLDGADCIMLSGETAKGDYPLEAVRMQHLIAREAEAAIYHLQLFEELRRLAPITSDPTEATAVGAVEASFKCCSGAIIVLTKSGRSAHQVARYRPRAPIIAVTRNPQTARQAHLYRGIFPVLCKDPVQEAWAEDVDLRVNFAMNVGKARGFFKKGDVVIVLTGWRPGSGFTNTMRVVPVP
Sequence of Guanine nucleotide-binding protein G(i) subunit alpha-1 (Homo sapiens) (P63096 whole entry, looked up): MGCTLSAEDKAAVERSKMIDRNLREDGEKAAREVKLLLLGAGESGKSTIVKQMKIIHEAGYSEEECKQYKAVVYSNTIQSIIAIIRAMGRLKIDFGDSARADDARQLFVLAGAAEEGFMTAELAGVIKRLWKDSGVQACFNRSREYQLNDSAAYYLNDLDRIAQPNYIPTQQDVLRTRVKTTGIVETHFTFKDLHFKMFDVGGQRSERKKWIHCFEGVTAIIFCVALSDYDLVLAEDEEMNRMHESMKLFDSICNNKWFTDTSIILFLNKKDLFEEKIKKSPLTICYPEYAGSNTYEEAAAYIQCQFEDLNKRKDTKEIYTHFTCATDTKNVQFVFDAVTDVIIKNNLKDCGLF
Sequence of DNA dC->dU-editing enzyme APOBEC-3G (Homo sapiens) (Q9HC16 whole entry, looked up): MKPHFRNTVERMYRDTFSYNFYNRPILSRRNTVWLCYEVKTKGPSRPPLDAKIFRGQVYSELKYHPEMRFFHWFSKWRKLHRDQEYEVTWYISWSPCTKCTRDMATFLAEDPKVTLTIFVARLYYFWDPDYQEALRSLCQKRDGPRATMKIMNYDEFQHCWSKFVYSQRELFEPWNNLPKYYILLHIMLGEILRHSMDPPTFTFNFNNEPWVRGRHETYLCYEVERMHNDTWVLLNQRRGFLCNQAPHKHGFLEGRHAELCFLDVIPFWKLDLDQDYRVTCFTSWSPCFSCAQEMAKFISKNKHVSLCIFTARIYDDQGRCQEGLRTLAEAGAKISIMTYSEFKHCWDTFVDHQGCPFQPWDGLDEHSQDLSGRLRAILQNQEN
Sequence of Lysosomal acid glucosylceramidase (Homo sapiens) (P04062 whole entry, looked up): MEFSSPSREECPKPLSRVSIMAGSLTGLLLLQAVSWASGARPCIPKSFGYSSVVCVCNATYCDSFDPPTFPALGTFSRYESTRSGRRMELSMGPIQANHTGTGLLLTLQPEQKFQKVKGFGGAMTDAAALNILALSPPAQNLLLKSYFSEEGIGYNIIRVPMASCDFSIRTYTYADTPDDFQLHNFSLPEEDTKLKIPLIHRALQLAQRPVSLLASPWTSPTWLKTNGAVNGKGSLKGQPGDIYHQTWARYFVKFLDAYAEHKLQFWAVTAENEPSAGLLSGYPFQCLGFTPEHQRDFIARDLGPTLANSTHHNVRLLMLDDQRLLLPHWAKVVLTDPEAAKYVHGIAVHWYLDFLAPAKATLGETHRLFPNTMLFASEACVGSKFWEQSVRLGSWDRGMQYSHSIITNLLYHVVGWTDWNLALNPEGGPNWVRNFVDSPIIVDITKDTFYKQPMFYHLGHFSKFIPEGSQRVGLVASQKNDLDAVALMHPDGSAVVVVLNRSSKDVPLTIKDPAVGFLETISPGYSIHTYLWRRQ

COP(=O)(/C=C(\Cl)c1ccccc1)/C=C(\Cl)c1ccccc1
inactive: Potency [1] | Potency [2] | Potency [3] | outcome [4] | Potency [5]

Cn1cccc1/C=C1\C(=O)NC(=O)N(Cc2ccco2)C1=O
inactive: Potency [1] | activation [2] 8.15% [at 17.1 µM, percent relative to cAMP agonist control] | activity change, negative = inhibition [3] -7.91% [at 12.7 µM] | activity change, negative = inhibition [4] -2.64% [at 30.8 µM] | activation [5] 7.31% [at 30.8 µM]
active: Potency [6] 14.1 µM

Cn1ncnc2c(=O)n(C)c(=O)nc1-2
inactive: Potency [1] | Potency [2] | Potency [3] | outcome [4] | Potency [5]

O=C1NC(=O)N(Cc2ccco2)C(=O)/C1=C\c1cccn1CCOc1ccc(Cl)cc1
inactive: Potency [1] | activation [2] 1.56% [at 17.1 µM, percent relative to cAMP agonist control] | activity change, negative = inhibition [3] -27.2% [at 12.7 µM] | activity change, negative = inhibition [4] -25.1% [at 30.8 µM]

CCOC(=O)c1c(-c2ccccc2)oc2ccc(OC(=O)N(C)C)cc12
inactive: Potency [1] | Potency [2] | Potency [3] | Potency [5]

Nc1ccc(Cl)cc1C(=O)c1ccccc1Cl
inactive: activation [2] 8.81% [at 17.1 µM, percent relative to cAMP agonist control] | activity change, negative = inhibition [3] -22.9% [at 12.7 µM] | activity change, negative = inhibition [4] -0.237% [at 30.8 µM]

O=C1NC(=O)N(Cc2ccco2)C(=O)/C1=C/c1cccn1CCOc1ccccc1Cl
inactive: Potency [1] | Potency [2] | Potency [3] | Potency [5]

Cc1cc(/C=C2/C(=O)NC(=O)N(Cc3ccco3)C2=O)c(C)n1-c1ccccc1
inactive: Potency [3]

O=C1NC(=S)NC(=O)C1=Cc1cccc2cc3ccccc3cc12
inactive: Potency [7] > 11.4 µM | outcome [8] | activity change, negative = inhibition ([9]; at 7.69 µM (top of the series)) -8.51% | outcome [10] | Potency [11] > 9.22 µM | Potency [12] | Potency [1] | Potency [2]

Cc1oc(-c2ccccc2)nc1CN1C(=O)CN=C(c2ccccc2)c2ccccc21
inactive: Potency [1] | activation [2] 7.27% [at 17.1 µM, percent relative to cAMP agonist control] | activity change, negative = inhibition [4] -7.89% [at 30.8 µM] | activation [5] 28.8% [at 30.8 µM]

Nc1c(C(=O)NCc2ccco2)c2nc3ccccc3nc2n1Cc1ccc(F)cc1
active: activity change, negative = inhibition ([9]; at 17.2 µM (top of the series)) 108% [activator] | Potency [13] 7.94 µM
inactive: Potency [1] | Potency [2] | Potency [3] | Potency [5]

CCn1nc(/C=C/c2ccccc2)nc2c(=O)n(C)c(=O)nc1-2
inactive: Potency [1] | Potency [2] | outcome [4]

O=[N+]([O-])c1ccc(N(CCO)CCO)c2c1no[n+]2[O-]
inactive: Potency [1] | Potency [2] | outcome [4]

COc1ccc(-n2nnnc2C(c2ccccc2OC(F)(F)F)N2CCC(n3c(=O)[nH]c4ccccc43)CC2)cc1 (stereo not drawn)
inactive: Potency [1] | activation [2] 2.83% [at 17.1 µM, percent relative to cAMP agonist control] | activity change, negative = inhibition [3] -5.88% [at 12.7 µM] | activation [5] 2.08% [at 30.8 µM]

FC(F)(F)c1cccc(C2NCc3ccccc3-n3cccc32)c1 (stereo not drawn)
inactive: activation [2] 12.8% [at 17.1 µM, percent relative to cAMP agonist control] | activity change, negative = inhibition [3] 2.28% [at 12.7 µM] | activity change, negative = inhibition [4] -3.38% [at 30.8 µM]

CCCCCCC(C)(C)c1ccc([C@@H]2C[C@H](O)CC[C@@H]2CCCO)c(O)c1
active: Potency [3] 35 µM
inactive: outcome [14] | Potency [15] | Potency [16] | outcome [17] | outcome [18] | outcome [19] | outcome [20] | outcome [21] | outcome [22] | Potency [1] | Potency [2]

CCOC(=O)[C@]12Cc3cc(Cl)ccc3[C@H]1N(CC(=O)OC)C(=O)c1ccccc12
inactive: Potency [1] | Potency [2] | Potency [5]
